Holding throughout (assay): log2 ratio of Biotin-Ahx-Ub-VS probe labelling (fragment/DMSO); higher = less target engagement (more negative = stronger competition), active = hit call of the paper (q ≤ 0.05, log2 ratio ≤ -1)
What all share (details): compound concentration: 200 uM; treatment time: 3 h

In one test the target is USP16 (UniProt Q9Y5T5). Put shortly:
(§1)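 Labelled DUBs were enriched with NeutrAvidin, digested with LysC and trypsin, and run by diaPASEF LC-MS/MS. The labelling used Biotin-Ahx-Ub-VS at 0.5 µM final for 1 h on HEK293T lysate (495 µg per sample) previously treated in triplicate with fragment at 200 µM or vehicle for 3 h. Values are average log2 fragment/vehicle ratios by unpaired t-test on global-median-normalised Spectronaut quantities of proteins with ≥2 unique peptides.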

Another test concerns the target T1, USP19 (UniProt O94966).
T1 sequence (whole entry): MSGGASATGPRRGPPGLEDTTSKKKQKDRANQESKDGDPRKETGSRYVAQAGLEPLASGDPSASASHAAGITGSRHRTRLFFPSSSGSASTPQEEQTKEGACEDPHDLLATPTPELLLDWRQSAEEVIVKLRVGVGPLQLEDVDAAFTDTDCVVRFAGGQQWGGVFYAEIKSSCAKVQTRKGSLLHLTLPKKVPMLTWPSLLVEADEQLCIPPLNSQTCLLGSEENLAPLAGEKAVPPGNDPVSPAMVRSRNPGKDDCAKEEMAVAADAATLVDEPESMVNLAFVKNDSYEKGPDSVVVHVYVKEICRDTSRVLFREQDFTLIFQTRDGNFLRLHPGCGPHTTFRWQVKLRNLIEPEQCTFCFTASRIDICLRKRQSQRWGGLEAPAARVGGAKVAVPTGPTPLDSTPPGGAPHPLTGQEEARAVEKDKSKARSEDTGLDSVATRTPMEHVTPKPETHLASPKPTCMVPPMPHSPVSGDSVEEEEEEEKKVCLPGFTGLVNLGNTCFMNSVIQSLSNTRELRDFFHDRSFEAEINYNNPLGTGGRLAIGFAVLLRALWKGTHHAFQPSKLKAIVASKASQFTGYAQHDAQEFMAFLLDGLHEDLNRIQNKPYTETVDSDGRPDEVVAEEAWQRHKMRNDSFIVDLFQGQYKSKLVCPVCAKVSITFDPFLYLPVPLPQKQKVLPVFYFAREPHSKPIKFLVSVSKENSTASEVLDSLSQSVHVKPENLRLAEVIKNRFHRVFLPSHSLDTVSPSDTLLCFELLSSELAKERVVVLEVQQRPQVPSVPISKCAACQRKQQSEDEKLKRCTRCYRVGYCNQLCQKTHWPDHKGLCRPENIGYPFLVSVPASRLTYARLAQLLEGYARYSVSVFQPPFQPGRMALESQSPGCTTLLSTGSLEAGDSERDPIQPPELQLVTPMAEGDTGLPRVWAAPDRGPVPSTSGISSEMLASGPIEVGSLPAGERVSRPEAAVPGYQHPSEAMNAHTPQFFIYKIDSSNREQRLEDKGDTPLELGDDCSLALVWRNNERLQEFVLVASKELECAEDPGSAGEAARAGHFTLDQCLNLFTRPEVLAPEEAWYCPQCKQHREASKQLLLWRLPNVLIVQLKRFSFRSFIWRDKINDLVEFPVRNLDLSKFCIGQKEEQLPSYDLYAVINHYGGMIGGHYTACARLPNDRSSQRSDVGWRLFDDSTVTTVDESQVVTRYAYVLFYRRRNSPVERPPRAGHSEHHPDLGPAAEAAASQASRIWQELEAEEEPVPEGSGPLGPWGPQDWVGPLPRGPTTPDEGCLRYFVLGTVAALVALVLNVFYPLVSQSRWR
The essentials:
as §1

The target of a further test is USP24 (UniProt Q9UPU5). Put shortly:
as §1

The target in a further test is T2, USP25 (UniProt Q9UHP3).
T2 sequence (whole entry): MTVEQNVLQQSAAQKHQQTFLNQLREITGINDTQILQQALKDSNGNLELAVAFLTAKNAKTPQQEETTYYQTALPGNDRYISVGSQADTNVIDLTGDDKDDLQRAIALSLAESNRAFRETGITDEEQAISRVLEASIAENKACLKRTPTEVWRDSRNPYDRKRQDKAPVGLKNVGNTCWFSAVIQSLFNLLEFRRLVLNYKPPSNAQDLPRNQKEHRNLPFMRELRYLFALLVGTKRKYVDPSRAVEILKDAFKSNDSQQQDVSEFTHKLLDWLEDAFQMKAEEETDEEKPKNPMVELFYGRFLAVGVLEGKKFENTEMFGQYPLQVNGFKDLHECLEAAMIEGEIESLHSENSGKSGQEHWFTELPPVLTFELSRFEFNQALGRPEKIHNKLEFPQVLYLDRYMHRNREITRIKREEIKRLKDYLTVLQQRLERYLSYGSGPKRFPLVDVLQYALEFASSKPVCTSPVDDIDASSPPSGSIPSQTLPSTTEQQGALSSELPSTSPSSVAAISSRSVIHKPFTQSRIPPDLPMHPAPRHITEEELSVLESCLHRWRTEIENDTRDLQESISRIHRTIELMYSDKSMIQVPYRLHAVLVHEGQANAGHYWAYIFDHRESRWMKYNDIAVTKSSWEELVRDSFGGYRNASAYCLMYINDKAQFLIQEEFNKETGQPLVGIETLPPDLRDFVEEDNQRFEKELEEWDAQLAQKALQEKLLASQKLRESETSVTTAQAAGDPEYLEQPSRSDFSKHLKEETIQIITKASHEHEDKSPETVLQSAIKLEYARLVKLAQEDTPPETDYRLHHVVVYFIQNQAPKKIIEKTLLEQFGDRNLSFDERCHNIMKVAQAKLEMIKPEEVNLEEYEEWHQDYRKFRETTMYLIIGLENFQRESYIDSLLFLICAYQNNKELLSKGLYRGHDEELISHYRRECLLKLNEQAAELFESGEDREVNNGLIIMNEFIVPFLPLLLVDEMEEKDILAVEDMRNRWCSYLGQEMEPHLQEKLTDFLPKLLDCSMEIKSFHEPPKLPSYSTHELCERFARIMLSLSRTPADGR
Put shortly:
as §1

The target of the next test is T3, USP28 (UniProt Q96RU2).
T3 sequence (whole entry): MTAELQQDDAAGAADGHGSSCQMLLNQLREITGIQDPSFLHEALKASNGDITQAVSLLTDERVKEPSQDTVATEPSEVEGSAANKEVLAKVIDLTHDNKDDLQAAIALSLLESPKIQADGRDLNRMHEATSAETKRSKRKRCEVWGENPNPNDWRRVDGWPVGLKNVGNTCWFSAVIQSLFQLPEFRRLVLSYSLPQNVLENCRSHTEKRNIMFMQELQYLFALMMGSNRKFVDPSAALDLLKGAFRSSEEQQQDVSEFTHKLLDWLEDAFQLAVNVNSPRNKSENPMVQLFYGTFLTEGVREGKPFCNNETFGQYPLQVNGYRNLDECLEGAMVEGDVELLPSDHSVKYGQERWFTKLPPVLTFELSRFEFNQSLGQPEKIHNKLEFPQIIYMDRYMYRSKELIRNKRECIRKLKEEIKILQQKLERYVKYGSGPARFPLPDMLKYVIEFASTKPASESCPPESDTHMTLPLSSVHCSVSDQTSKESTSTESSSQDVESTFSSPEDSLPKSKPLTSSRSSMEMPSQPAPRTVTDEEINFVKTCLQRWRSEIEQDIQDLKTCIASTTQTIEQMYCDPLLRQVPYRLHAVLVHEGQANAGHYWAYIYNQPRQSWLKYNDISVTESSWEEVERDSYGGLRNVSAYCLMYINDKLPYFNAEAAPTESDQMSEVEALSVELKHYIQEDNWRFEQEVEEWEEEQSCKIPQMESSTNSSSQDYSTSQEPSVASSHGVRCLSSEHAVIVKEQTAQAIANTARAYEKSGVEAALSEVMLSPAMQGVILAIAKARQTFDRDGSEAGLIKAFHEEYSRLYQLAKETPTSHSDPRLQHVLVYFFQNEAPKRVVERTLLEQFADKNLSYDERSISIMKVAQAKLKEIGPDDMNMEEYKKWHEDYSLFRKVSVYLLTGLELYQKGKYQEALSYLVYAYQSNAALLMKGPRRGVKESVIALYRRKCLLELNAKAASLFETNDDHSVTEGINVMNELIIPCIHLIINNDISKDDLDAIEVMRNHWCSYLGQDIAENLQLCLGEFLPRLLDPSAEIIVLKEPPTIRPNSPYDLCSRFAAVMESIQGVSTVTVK
The essentials:
as §1

Unmarked numbers belong to inactive results.

USP16, sequence (Q9Y5T5 whole entry, looked up, the tested form may be a part): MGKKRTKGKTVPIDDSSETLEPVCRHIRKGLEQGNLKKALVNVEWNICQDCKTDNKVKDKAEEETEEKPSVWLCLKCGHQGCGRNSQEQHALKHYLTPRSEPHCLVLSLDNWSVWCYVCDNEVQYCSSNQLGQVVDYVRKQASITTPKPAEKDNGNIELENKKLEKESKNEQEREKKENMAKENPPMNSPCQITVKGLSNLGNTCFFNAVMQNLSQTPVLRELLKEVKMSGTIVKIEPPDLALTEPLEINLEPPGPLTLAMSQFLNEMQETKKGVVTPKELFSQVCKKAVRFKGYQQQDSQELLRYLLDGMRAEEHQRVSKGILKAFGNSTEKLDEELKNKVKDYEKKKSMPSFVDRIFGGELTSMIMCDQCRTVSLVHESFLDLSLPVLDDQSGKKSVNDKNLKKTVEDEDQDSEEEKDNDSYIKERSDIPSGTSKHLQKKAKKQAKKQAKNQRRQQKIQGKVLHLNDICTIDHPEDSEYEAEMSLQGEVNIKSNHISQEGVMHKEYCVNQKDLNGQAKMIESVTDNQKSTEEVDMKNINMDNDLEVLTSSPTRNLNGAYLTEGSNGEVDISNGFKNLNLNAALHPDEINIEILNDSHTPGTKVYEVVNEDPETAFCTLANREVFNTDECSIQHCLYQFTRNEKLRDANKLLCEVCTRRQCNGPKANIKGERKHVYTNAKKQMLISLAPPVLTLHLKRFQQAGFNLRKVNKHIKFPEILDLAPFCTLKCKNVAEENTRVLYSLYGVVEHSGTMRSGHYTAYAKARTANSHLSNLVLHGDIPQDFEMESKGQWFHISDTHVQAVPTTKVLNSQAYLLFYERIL
USP24, sequence (Q9UPU5 whole entry): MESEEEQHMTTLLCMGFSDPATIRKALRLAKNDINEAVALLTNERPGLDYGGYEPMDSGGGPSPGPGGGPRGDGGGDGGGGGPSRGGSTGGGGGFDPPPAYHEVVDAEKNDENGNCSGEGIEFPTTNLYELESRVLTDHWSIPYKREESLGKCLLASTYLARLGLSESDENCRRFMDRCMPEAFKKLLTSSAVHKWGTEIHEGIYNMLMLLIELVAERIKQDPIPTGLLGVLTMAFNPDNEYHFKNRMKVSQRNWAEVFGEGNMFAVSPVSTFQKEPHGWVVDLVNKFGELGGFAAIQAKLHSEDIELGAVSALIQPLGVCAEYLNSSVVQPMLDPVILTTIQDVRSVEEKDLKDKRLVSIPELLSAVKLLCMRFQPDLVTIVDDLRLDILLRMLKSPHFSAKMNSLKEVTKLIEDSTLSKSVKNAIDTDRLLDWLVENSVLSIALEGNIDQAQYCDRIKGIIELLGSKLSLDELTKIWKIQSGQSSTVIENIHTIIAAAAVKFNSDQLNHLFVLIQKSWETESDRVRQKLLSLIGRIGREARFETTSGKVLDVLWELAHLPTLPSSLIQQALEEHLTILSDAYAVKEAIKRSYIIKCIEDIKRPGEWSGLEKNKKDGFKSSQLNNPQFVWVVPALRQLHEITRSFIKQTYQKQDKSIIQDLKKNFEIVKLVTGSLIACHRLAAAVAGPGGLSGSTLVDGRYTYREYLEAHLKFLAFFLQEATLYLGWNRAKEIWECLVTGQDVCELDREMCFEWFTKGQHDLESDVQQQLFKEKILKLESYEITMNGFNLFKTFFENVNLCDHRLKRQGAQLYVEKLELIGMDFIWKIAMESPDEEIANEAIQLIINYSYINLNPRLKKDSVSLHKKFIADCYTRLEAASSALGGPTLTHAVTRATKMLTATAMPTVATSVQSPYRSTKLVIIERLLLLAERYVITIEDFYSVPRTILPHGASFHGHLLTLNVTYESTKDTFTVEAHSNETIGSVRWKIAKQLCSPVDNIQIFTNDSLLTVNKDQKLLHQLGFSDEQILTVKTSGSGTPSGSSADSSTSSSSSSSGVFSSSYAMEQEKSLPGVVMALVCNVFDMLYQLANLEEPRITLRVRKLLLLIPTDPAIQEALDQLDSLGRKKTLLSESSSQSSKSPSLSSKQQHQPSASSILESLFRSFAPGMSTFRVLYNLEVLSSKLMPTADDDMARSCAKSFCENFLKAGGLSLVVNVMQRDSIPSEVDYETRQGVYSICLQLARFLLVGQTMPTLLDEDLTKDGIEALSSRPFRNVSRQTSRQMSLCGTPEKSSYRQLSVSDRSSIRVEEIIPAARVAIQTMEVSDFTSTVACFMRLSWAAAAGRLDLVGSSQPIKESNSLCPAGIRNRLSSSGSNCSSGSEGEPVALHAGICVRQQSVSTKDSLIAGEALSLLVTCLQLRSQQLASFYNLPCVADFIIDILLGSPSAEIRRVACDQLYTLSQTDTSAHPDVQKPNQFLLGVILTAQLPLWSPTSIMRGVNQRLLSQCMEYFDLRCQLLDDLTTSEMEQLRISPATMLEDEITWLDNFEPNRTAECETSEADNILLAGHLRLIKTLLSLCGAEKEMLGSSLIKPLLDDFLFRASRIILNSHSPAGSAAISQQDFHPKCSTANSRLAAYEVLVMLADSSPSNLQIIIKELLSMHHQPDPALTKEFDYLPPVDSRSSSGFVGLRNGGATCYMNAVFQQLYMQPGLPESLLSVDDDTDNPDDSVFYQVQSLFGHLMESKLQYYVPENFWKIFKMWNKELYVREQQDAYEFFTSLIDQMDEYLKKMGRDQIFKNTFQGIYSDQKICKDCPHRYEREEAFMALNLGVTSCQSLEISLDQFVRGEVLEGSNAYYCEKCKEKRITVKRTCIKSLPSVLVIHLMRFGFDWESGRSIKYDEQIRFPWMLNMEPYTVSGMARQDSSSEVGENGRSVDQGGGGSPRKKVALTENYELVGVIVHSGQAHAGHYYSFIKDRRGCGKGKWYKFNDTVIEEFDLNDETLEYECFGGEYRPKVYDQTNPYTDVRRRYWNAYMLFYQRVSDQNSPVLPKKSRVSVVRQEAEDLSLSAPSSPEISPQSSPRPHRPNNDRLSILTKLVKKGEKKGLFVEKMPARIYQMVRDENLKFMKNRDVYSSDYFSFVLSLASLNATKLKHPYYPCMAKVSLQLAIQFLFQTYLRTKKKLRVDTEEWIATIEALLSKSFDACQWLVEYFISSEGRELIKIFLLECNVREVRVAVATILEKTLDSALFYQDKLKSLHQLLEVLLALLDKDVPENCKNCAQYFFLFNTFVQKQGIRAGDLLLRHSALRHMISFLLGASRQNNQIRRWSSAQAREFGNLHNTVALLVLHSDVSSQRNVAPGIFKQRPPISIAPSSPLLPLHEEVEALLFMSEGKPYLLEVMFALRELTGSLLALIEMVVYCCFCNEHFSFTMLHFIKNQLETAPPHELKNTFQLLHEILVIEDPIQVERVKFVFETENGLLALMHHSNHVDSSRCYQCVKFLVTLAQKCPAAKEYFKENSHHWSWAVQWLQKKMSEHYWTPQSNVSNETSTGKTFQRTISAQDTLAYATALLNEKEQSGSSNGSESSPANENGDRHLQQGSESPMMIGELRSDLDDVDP

Consider `N#Cc1ccc(Cl)cc1NC(=O)CCl`, for which the “log2 ratio of Biotin-Ahx-Ub-VS probe labelling” value with USP16 was -0.655; with USP19, -0.121; in the test with USP24, -0.83; with USP25, -0.912; in the test with USP28 it was -1.49 (active).

For the origin of these results see the supplement of paper PMC11732987, “Enantioselective OTUD7B fragment discovery through chemoproteomics screening and high-throughput optimisation” (Communications Chemistry, 2025).
